Experimental data: PubChem BioAssay (Tox21)
Where “and” joins values, the source holds several entries; their conditions need not be identical. Equal entries are not always repeated. Inconclusive results are not listed. Calls of active or inactive are those of the source. Calls come from the whole dose curve; as a rule, active = well fitted inhibition curve with a large enough effect in the repeat runs; inconclusive = weak or mixed curves, or effect the other way; inactive = no such curve, though single readings can be large or run the other way.

Biological target: Nuclear receptor ROR-gamma (Homo sapiens) (UniProt P51449)
Assay: qHTS assay to identify small molecule antagonists of the retinoid-related orphan receptor gamma (ROR-gamma) signaling pathway (AID 1159521; note: nearly all actives have a fitted effect of over 50% in size; for activity change, negative = inhibition: top concentration of the series differs between compounds)
Settings: Tet-on RORgamma CHO cells, RORE-luciferase, 16 h; series mostly up to 92.4 µM; activity change, negative = inhibition: at the top concentration
From the text: U.S. Tox21 Program National Center for Advancing Translational Sciences [NCATS] NIH Chemical Genomics Center [NCGC] U.S. Environmental Protection Agency [EPA] National Institutes of Environmental Health Sciences [NIEHS] National Toxicology Program [NTP] U.S. Food and Drug Administration [FDA] Tox21 Assay Overview: Nuclear steroid hormone receptors are involved in many biological processes including inflammatory responses, cell proliferation, and apoptosis. Environmental factors or compounds disrupting these nuclear receptor pathways and gene expression may promote susceptibility to immunotoxicants and autoimmune diseases. One important group of these expression factors are the retinoid-related orphan receptors. To assess compounds that may interfere with the retinoid-related orphan receptor gamma (ROR-gamma) transcription factor, a cell-based luciferase assay was used. The CHO cell-based assay utilizes a TET-inducible ROR expression factor and ROR response element-LUC reporter gene. Reporter gene activity was induced using Doxycycline Hyclate and measured after 16 hr incubation. Tet-on ROR gamma CHO cells were used to screen against the Tox21 10K compound library for ROR gamma antagonists by quantification of decreased reporter gene activity in terms of decreased luminescence.
Tox21 Assay Protocol Summary: Tet-on ROR gamma CHO cells were dispensed at 1,000 cells in 4 uL of culture medium per well into white wall/solid bottom 1536-well plates using a Multidrop Combi (Thermo Scientific, Waltham, MA) dispenser. Following incubation at 37 C and 5% CO2 for 4 hr, 23 nL of compounds dissolved in DMSO, positive controls or DMSO only were transferred by a Pintool station (Kalypsys, San Diego, CA) and after 2 hr incubation at 37 C, one ul of 1 uM (final concentration) of Doxycycline Hyclate was added to all the wells by using a Flying Reagent Dispenser (FRD) (Aurora Discovery, San Diego, CA). After 16 hr incubation at 37 C and 5% CO2, 5 uL of ONE-Glo reagent (Promega Corporation, Madison, WI) was added to each assay plate using FRD. After 30 min incubation at room temperature, luminescence was quantified on a ViewLux plate reader (Perkin Elmer, Waltham, MA).
% is set by controls: 0 for no effect and ±100 for the full control effect; potency is the fitted concentration of half-maximal effect.

**Q.** Which Potency does the source give for `CCCCCCCCCC[N+](C)(C)CCCCCCCCCC` here?
**A.** 21.7 µM (active)

**Q.** With `CC(C)(C)OO` as the compound, how does the “activity change, negative = inhibition” value read?
**A.** 0.144% (inactive)

**Q.** Which Potency does the source give for `C=CCC1=C(C)C(OC(=O)C2C(C=C(C)C)C2(C)C)CC1=O` (stereo not given) here?
**A.** 32.5 µM (active)

**Q.** How did the “activity change, negative = inhibition” value turn out when `CC(C)CBr` was run?
**A.** 13.2% (inactive)

**Q.** With `Oc1c(Cl)c(Cl)cc(Cl)c1Cl` as the compound, how does the Potency read?
**A.** 23.7 µM (active)

**Q.** With `N#Cc1ccccc1Cl` as the compound, how does the “activity change, negative = inhibition” value read?
**A.** -1.53% (inactive)

**Q.** `ClCCN1CCOCC1` was tested. Which “activity change, negative = inhibition” value did it give?
**A.** 3.88% (inactive)

**Q.** Which Potency does the source give for `CC(C)CC(C)(c1ccc(O)cc1)c1ccc(O)cc1` here?
**A.** 43.4 µM (active) and 48.6 µM (active)

**Q.** With `N#CNC#N` as the compound, how does the “activity change, negative = inhibition” value read?
**A.** 0.063% (inactive)

**Q.** Which “activity change, negative = inhibition” value does the source give for `FC(Cl)(Cl)Cl` here?
**A.** 7.94% (inactive)

**Q.** Which Potency does the source give for `CC(C)(O)c1cnn2c(-c3ccc(F)c(-c4c(F)cccc4C#N)c3)cnc2n1` here?
**A.** 61.1 µM (active)

**Q.** With `CC(C)CC(C)N` (stereo not given) as the compound, how does the “activity change, negative = inhibition” value read?
**A.** -18.3% (inactive)

**Q.** Which Potency does the source give for `Oc1c(Br)c(Br)c(Br)c(Br)c1Br` here?
**A.** 24.5 µM (active)

**Q.** How did the “activity change, negative = inhibition” value turn out when `Oc1ccccc1Br` was run?
**A.** 11.8% (inactive)

**Q.** How did the Potency turn out when `S=C(SSC(=S)N1CCCCC1)N1CCCCC1` was run?
**A.** 0.15 µM (active)

**Q.** `N#Cc1ccc(O)cc1` was tested. Which “activity change, negative = inhibition” value did it give?
**A.** -2.45% (inactive)

**Q.** How did the “activity change, negative = inhibition” value turn out when `CCOCCOC(C)=O` was run?
**A.** 37.2% (inactive)

**Q.** With `CCCCN(CCCC)C(=S)[S-].CCCCN(CCCC)C(=S)[S-].[Zn+2]` as the compound, how does the Potency read?
**A.** 13.7 µM (active)

**Q.** For `CC(C)OC(=S)S`, which Potency is on record?
**A.** 15.4 µM (active)

**Q.** With `Oc1ccc(I)cc1` as the compound, how does the “activity change, negative = inhibition” value read?
**A.** -23.3% (inactive)

**Q.** Which “activity change, negative = inhibition” value does the source give for `Nc1c(Oc2ccccc2)cc(O)c2c1C(=O)c1ccccc1C2=O` here?
**A.** 116% [at 42.5 µM] (inactive)

**Q.** For `COc1cccc2c1C(=O)c1c(O)c3c(c(O)c1C2=O)C[C@@](O)(C(=O)CO)CC3OC1CC(N2CCOC(OC)C2)C(O)C(C)O1` (stereo not given in full), which Potency is on record?
**A.** 0.298 µM (active)

**Q.** `N#CCCO` was tested. Which “activity change, negative = inhibition” value did it give?
**A.** 5.47% (inactive)

**Q.** For `CCCCCCCCCCBr`, which “activity change, negative = inhibition” value is on record?
**A.** 14.4% (inactive)

**Q.** `Cc1cc(C)c(C2=C(OC(=O)CC(C)(C)C)C3(CCCC3)OC2=O)c(C)c1` was tested. Which “activity change, negative = inhibition” value did it give?
**A.** 2.63% (inactive)

**Q.** How did the “activity change, negative = inhibition” value turn out when `CC(=[OH+])/C=C(/C)[O-].CC(=[OH+])/C=C(\C)[O-].CC(=[OH+])/C=C(\C)[O-].[Fe]` was run?
**A.** -2.23% (inactive)

**Q.** With `CN(C)S(=O)(=O)N(SC(F)(Cl)Cl)c1ccccc1` as the compound, how does the Potency read?
**A.** 4.86 µM (active)

**Q.** With `O=[N+]([O-])c1c2ccccc2cc2ccccc12` as the compound, how does the “activity change, negative = inhibition” value read?
**A.** 66% (inactive)

**Q.** For `N#Cc1ccccc1N`, which “activity change, negative = inhibition” value is on record?
**A.** 10.5% (inactive)

**Q.** How did the Potency turn out when `ClC1=C(Cl)[C@]2(Cl)[C@@H]3[C@@H]4C[C@@H]([C@H]5O[C@@H]45)[C@@H]3[C@@]1(Cl)C2(Cl)Cl` was run?
**A.** 19.3 µM (active)

**Q.** Which “activity change, negative = inhibition” value does the source give for `Nc1ccc(Cc2ccc(N)c(Cl)c2)cc1Cl` here?
**A.** -28.9% (inactive)

**Q.** With `C[C@]12CC[C@H](O)C[C@H]1CC[C@@H]1[C@@H]2C[C@@H](O)[C@]2(C)[C@@H](C3=CC(=O)OC3)CC[C@]12O` as the compound, how does the “activity change, negative = inhibition” value read?
**A.** -6.86% (inactive)

**Q.** How did the Potency turn out when `O=C(CCl)C(Cl)Cl` was run?
**A.** 6.17 µM (active)

**Q.** `BrC(Br)Br` was tested. Which “activity change, negative = inhibition” value did it give?
**A.** 4.15% (inactive)

**Q.** With `CC(=O)O[C@H]1CC[C@@]2(C)C(=CC[C@@H]3[C@@H]2CC[C@]2(C)C(=O)CC[C@@H]32)C1` as the compound, how does the Potency read?
**A.** 48.6 µM (active)

**Q.** For `ClC(Cl)=C(c1ccc(Cl)cc1)c1ccc(Cl)cc1`, which Potency is on record?
**A.** 62.6 µM (active)

**Q.** Which “activity change, negative = inhibition” value does the source give for `COC[C@H](C)N(C(=O)CCl)c1c(C)csc1C` here?
**A.** 26.6% (inactive)

**Q.** `NC(=O)CCl` was tested. Which “activity change, negative = inhibition” value did it give?
**A.** 19.9% (inactive)

**Q.** `Cc1ccc(C(=O)Cl)cc1` was tested. Which “activity change, negative = inhibition” value did it give?
**A.** 5.01% (inactive)

**Q.** Which Potency does the source give for `O=C(O)C1C2CCC(O2)C1C(=O)O` (stereo not given) here?
**A.** 13.9 µM (active) and 12.5 µM (active)
